Test results published in PubChem BioAssay AID2588 (National Center for Advancing Translational Sciences (NCATS), 2010).
Results filed as inconclusive are left out. A number with no mark means an inactive call. The source made the active and inactive calls. Calls follow the shape of the dose curve; as a rule, active = well fitted inhibition curve with a large enough effect; inconclusive = small, poorly fitted or top-dose-only effect, or effect the other way; inactive = flat fitted curve, though single readings scatter.

Biological target: Lysosomal acid glucosylceramidase (Homo sapiens) (UniProt P04062)
Sequence (P04062 whole entry, looked up): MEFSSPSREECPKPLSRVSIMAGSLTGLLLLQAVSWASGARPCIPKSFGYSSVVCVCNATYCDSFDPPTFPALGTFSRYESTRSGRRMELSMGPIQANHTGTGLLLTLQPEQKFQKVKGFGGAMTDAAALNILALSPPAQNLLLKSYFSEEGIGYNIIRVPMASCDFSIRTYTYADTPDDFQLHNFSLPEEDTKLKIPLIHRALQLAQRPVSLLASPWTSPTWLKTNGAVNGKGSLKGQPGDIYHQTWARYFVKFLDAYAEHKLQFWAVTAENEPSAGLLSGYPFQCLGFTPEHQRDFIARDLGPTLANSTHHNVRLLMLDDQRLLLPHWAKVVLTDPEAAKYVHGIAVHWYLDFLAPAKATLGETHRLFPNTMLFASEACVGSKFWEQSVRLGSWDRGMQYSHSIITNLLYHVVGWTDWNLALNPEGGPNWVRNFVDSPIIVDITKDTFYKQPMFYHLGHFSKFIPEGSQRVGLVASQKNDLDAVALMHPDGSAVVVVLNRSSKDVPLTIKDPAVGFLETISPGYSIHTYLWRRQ
Assay: qHTS Assay for Inhibitors and Activators of N370S glucocerebrosidase as a Potential Chaperone Treatment of Gaucher Disease: Activity in Non-Mutant Spleen Homogenate Using a Red Fluorescent Substrate
Conditions: red fluorogenic substrate GCase activity; series mostly up to 50.2 µM; activity change, negative = inhibition: at the top concentration
Excerpt: NIH Chemical Genomics Center [NCGC]
NIH Molecular Libraries Probe Production Centers Network [MLPCN]
Assay Submitter (PI): Wei Zheng
Glucocerebrosidase (GC) catalyzes the hydrolysis of beta-glucocerebroside to glucose and ceramide in lysosomes. Mutations in the glucocerebrosidase gene result in Gaucher disease, an autosomal recessive lysosomal storage disorder. Many of the mutations encountered in patients with Gaucher disease are missense alterations that may cause misfolding, decreased stability and/or mistrafficking of this lysosomal protein. […] These inhibitors include iminosugar analogs and three non-iminosugar inhibitors identified from a previous HTS of 62,000 compounds with the wild type recombinant enzyme. However, the enhancement of enzyme activity by the chaperone action of an enzyme inhibitor must be balanced against the direct inhibition of the enzyme. An enzyme activator could also function as a chaperone by binding to the enzyme and helping to correct its misfolding and mistrafficking. While activators for GC have not yet been identified, they may have better therapeutic potential than inhibitors. Therefore the discovery and development of chemical activators may provide a new strategy for the chaperone therapy.
We have optimized a new assay using N370S mutant GC derived from the spleen of a Gaucher patient. […] In addition, the MLPCN compound library has expanded, which increases the chance of finding new and better probes.
This confirmation assay tests for compound activity in spleen homogenate containing wildtype enzyme using an alternate resorufin-based substrate.
NCGC Assay Protocol Summary:
This is a fluorogenic enzyme assay with resorufin-beta-D-glucopyranoside as the substrate and wildtype glucocerebrosidase from human spleen homogenate as the enzyme preparation. Upon the hydrolysis of this fluorogenic substrate, the resulting product, […] which can be detected by a standard fluorescence plate reader. Data were normalized to the controls for basal activity (without enzyme) and 100% activity (with enzyme). The AC50 values were determined from concentration-response data modeled with the standard Hill equation.
Assay buffer: 50 mM citric acid (titrated with potassium phosphate to pH 5.0), 100 mM potassium chloride, 10 mM sodium chloride, 1 mM magnesium chloride, 0.01% Tween-20.
1536-well assay protocol:
(1) Add 2 ul/well of spleen homogenate (27 ug final)
(2) Add 23 nL compounds in DMSO solution. The final titration was 0.5 nM to 58 uM.
(3) Add 2 ul of substrate (1 mM final)
(4) Incubate at 37C for 40 min.
(5) Add 2 ul stop solution (1M NaOH and 1M Glycine mixture, pH 10)
(6) Detect the assay plate in a ViewLux plate reader (PerkinElmer) with Ex=365 nm and Em=440nm.
Keywords: Glucocerebrosidase, beta-glucosidase, Gaucher Disease, pharmacological chaperone, chaperone therapy, high throughput screening, glucocerebrosidase inhibitor, MLSMR, MLSCN, NIH Roadmap, qHTS and NCGC

Structure (SMILES) | activity change, negative = inhibition [%] | Potency
O=C(COc1ccccc1C(=O)c1cnn(-c2ccccc2)c1)Nc1ccccc1 | -2.58 | –
O=S(=O)(c1ccc(OC(F)(F)F)cc1)N1CCN(c2nc(-c3cccs3)nc3ccccc23)CC1 | – | 3980 nM (active)
Cc1ccc(Cl)cc1NC(=O)c1ccccc1OCC(=O)Nc1ccc(Cl)cc1 | 27.3 | –
Clc1ccccc1-c1nccc(NCc2ccccc2)n1 | – | 3980 nM (active)
CCCC1CCC(C(=O)Nc2ccc3nc(N4CCOCC4)cc(C)c3c2)CC1 (stereo not given) | – | 447 nM (active)
O=S(=O)(c1ccccc1Br)N1CCN(c2nc(-c3cccs3)nc3ccccc23)CC1 | – | 562 nM (active)
Cc1ccccc1-c1nccc(NCc2cccs2)n1 | – | 14100 nM (active)
COc1ccccc1C(=O)COC(=O)c1ccccc1OCC(=O)Nc1ccc(SC(F)F)cc1 | 3.84 | –
Cc1cc(N2CCOCC2)nc2ccc(NC(=O)C3CCC(C)CC3)cc12 (stereo not given) | – | 2820 nM (active)
O=C(Nc1cc(Br)ccc1O)c1cnn2c(C(F)F)cc(C3CC3)nc12 | 8.3 | –
COC(=O)c1ccccc1NC(=O)c1ccc2c(c1)C(=O)N(Cc1ccccc1)C2=O | 8.05 | –
CCCNC(=O)COC(=O)c1ccccc1OCC(=O)Nc1ccc(Br)cc1 | -7.67 | –
O=S(=O)(c1ccc(C(F)(F)F)cc1)N1CCN(c2nc(-c3cccs3)nc3ccccc23)CC1 | – | 1260 nM (active)
O=[N+]([O-])c1ccc(S(=O)(=O)N2CCN(c3nc(-c4cccs4)nc4ccccc34)CC2)cc1 | – | 1120 nM (active)
O=C(Nc1nccs1)c1ccc(NS(=O)(=O)c2ccc(Cl)cc2)cc1 | -9.24 | –
O=[N+]([O-])c1ccccc1S(=O)(=O)N1CCN(c2nc(-c3cccs3)nc3ccccc23)CC1 | – | 562 nM (active)
N=c1c2c(-c3ccccc3)c(-c3ccccc3)n(Cc3ccco3)c2ncn1CCCn1ccnc1 | – | 12600 nM (active)
Cc1cc(Nc2cccc(Cl)c2)nc2ccc(NC(=O)C3CCC(C)CC3)cc12 (stereo not given) | -7.54 | –
COc1ccccc1NC(=O)COc1ccccc1C(=O)Nc1ccccc1 | 17 | –
O=S(=O)(c1ccc2c(c1)OCCO2)N1CCN(c2nc(-c3ccccc3)nc3ccccc23)CC1 | – | 4470 nM (active)

Structure (SMILES) | activity change, negative = inhibition [%] | Potency
CCOc1ccccc1NC(=O)CN(c1ccc(C)cc1)S(=O)(=O)c1c(C)noc1C | -9.17 | –
O=S(=O)(c1ccc(Cl)cc1)N1CCN(c2nc(-c3ccc(F)cc3)nc3cc(Cl)ccc23)CC1 | -4.14 | –
O=S(=O)(c1ccc2c(c1)CCCC2)N1CCN(c2nc(-c3cccs3)nc3ccccc23)CC1 | – | 282 nM (active)
O=[N+]([O-])c1cccc(S(=O)(=O)N2CCN(c3nc(-c4cccs4)nc4ccccc34)CC2)c1 | – | 1120 nM (active)
O=S(=O)(c1ccc(F)cc1)N1CCN(c2nc(-c3ccccc3)nc3cc(Cl)ccc23)CC1 | -14.7 | –
Cc1cc(C)cc(N(CC(=O)NC2CCC(C)CC2)S(=O)(=O)c2c(C)[nH]c(=O)[nH]c2=O)c1 (stereo not given) | – | 398 nM (active)
N#Cc1ccccc1Sc1ccccc1C(=O)OCC(=O)NC12CC3CC(CC(C3)C1)C2 | -4.18 | –
CCc1cc(C(=O)N/N=C/c2c(C)[nH]c3ccccc23)cs1 | 24.5 | –
S=C(NCCCc1cnc[nH]1)NCCCN(Cc1ccc(Cl)c(Cl)c1)c1ccc(Br)cn1 | – | 1000 nM (active)
COc1cccc(NC(=O)CSc2nc3ccccc3c(=O)n2Cc2cccs2)c1 | -11.8 | –
COc1ccc(Nc2nc(-c3cccs3)nc3ccccc23)cc1 | – | 1410 nM (active)
Cc1cc(N2CCCCC2)nc2ccc(NC(=O)C3CCC(C)CC3)cc12 (stereo not given) | – | 7940 nM (active)
Cc1ccc(S(=O)(=O)N2CCN(c3nc(-c4ccc(F)cc4)nc4cc(Cl)ccc34)CC2)cc1 | -16.6 | –
CCOc1ccc(N(CC(=O)NC2CCCCCC2)S(=O)(=O)c2c(C)[nH]c(=O)[nH]c2=O)cc1 | – | 1410 nM (active)
CCCCNC(=O)c1ccc(NS(=O)(=O)c2ccccc2)cc1 | 7.92 | –
N#Cc1ccccc1S(=O)(=O)N1CCN(c2nc(-c3cccs3)nc3ccccc23)CC1 | – | 1120 nM (active)
O=S(=O)(c1ccc(F)cc1)N1CCN(c2nc(-c3cccs3)nc3cc(Cl)ccc23)CC1 | 0.766 | –
c1ccc2c(NCC3CCCO3)nc(N3CCOCC3)nc2c1 (stereo not given) | 6.48 | –
Cc1cc(C)cc(N(CC(=O)NC2CCCCCC2)S(=O)(=O)c2c(C)[nH]c(=O)[nH]c2=O)c1 | – | 631 nM (active)
Cc1cc(N2CCOCC2)nc2ccc(NC(=O)CCC(=O)NC3CCCCC3)cc12 | -9.8 | –
